# According to PubChem BioAssay AID1159580 (chemical genetic matrix, 2015):
# Among all 5,500 compounds or so, about 2,000 (36%) were called active. Not shown: some 18% with an inconclusive outcome. The list shows a part of the results. Unmarked numbers belong to inactive results. Rule as the data show it: active = normalized growth mostly below about 0.91 (no sharp cut-off); inconclusive = no clear call, values can overlap the other calls; inactive = mostly above about 0.92.
# Assay: chemical genetic growth profiling, strain panel (AID 1159580);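 also: tested at 20 µM; growth read once vehicle control cultures reached saturation at 30 °C; 1 = growth at the plate median or of vehicle wells; lower values mean less growth of the strain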
# Conditions: S. cerevisiae deletion strains, growth OD
structure (smiles),measurement,setting,value
O=C(Nc1cccc(Cl)c1)O/N=C1\CCCc2occc21,normalized growth,"locus YAR019C, strain CDC15, active compounds read low",0.937
same,normalized growth,"locus YBL105C, strain PKC1, active compounds read low",0.952
same,normalized growth,"locus YBR135W, strain CKS1, active compounds read low",0.936
same,normalized growth,"locus YBR136W, strain MEC1, active compounds read low",0.939
same,normalized growth,"locus YBR160W, strain CDC28, active compounds read low",0.943
same,normalized growth,"locus YDL017W, strain CDC7, active compounds read low",0.949
same,normalized growth,"locus YDL028C, strain MPS1, active compounds read low",0.933
same,normalized growth,"locus YDL101C, strain DUN1, active compounds read low",0.965
same,normalized growth,"locus YDL108W, strain KIN28, active compounds read low",0.929
same,normalized growth,"locus YDL132W, strain cdc53, active compounds read low",0.917
same,normalized growth,"locus YDL214C, strain PRR2, active compounds read low",0.809
same,normalized growth,"locus YDR052C, strain DBF4, active compounds read low",0.964
same,normalized growth,"locus YDR054C, strain cdc34, active compounds read low",0.927
same,normalized growth,"locus YDR226W, strain ADK1, active compounds read low",0.945
same,normalized growth,"locus YDR477W, strain SNF1, active compounds read low",0.798
same,normalized growth,"locus YER123W, strain YCK3, active compounds read low",0.759
same,normalized growth,"locus YER133W, strain GLC7, active compounds read low",0.789
same,normalized growth,"locus YFL009W, strain cdc4, active compounds read low",0.925
same,normalized growth,"locus YFL029C, strain CAK1, active compounds read low",0.941
same,normalized growth,"locus YFR003C, strain YPI1, active compounds read low",0.937
same,normalized growth,"locus YFR019W, strain FAB1, active compounds read low",0.944
same,normalized growth,"locus YFR028C, strain CDC14, active compounds read low",0.935
same,normalized growth,"locus YGR040W, strain KSS1, active compounds read low",0.83
same,normalized growth,"locus YGR052W, strain FMP48, active compounds read low",0.8
same,normalized growth,"locus YGR092W, strain DBF2, active compounds read low",0.69
same,normalized growth,"locus YHR030C, strain SLT2, active compounds read low",0.649 (active)
same,normalized growth,"locus YHR079C, strain IRE1, active compounds read low",0.667
same,normalized growth,"locus YHR082C, strain KSP1, active compounds read low",0.752
same,normalized growth,"locus YHR205W, strain SCH9, active compounds read low",0.659
same,normalized growth,"locus YIL147C, strain SLN1, active compounds read low",0.943
same,normalized growth,"locus YJL095W, strain BCK1, active compounds read low",0.671
same,normalized growth,"locus YJL128C, strain PBS2, active compounds read low",0.954
same,normalized growth,"locus YJL157C, strain FAR1, active compounds read low",0.842
same,normalized growth,"locus YJR016C, strain ILV3, active compounds read low",0.931
same,normalized growth,"locus YJR066W, strain TOR1 (second series), active compounds read low",0.86
same,normalized growth,"locus YJR066W, strain TOR1, active compounds read low",0.742
same,normalized growth,"locus YKL048C, strain ELM1, active compounds read low",0.899
same,normalized growth,"locus YKL067W, strain YNK1, active compounds read low",0.817
same,normalized growth,"locus YKL101W, strain HSL1, active compounds read low",0.829
same,normalized growth,"locus YKL193C, strain SDS22, active compounds read low",0.926
same,normalized growth,"locus YKL203C, strain TOR2, active compounds read low",0.792
same,normalized growth,"locus YLR113W, strain HOG1, active compounds read low",0.613 (active)
same,normalized growth,"locus YLR133W, strain CKI1, active compounds read low",0.843
same,normalized growth,"locus YLR403W, strain SFP1, active compounds read low",0.748
same,normalized growth,"locus YML070W, strain DAK1, active compounds read low",0.788
same,normalized growth,"locus YMR001C, strain CDC5, active compounds read low",0.935
same,normalized growth,"locus YMR205C, strain PFK2 (second series), active compounds read low",0.831
same,normalized growth,"locus YMR277W, strain FCP1, active compounds read low",0.932
same,normalized growth,"locus YNL006W, strain LST8, active compounds read low",0.939
same,normalized growth,"locus YNL020C, strain ARK1, active compounds read low",0.828
same,normalized growth,"locus YNL161W, strain CBK1, active compounds read low",0.945
same,normalized growth,"locus YNL183C, strain NPR1, active compounds read low",0.652
same,normalized growth,"locus YNL207W, strain RIO2, active compounds read low",0.936
same,normalized growth,"locus YNL222W, strain SSU72, active compounds read low",0.929
same,normalized growth,"locus YNL307C, strain MCK1 (second series), active compounds read low",0.83
same,normalized growth,"locus YOL078W, strain AVO1, active compounds read low",0.923
same,normalized growth,"locus YOL136C, strain PFK27, active compounds read low",0.798
same,normalized growth,"locus YOR061W, strain CKA2, active compounds read low",0.85
same,normalized growth,"locus YOR119C, strain RIO1, active compounds read low",0.847
same,normalized growth,"locus YOR231W, strain MKK1, active compounds read low",0.672
same,normalized growth,"locus YOR329C, strain SCD5, active compounds read low",0.959
same,normalized growth,"locus YPL031C, strain PHO85, active compounds read low",0.741
same,normalized growth,"locus YPL153C, strain RAD53, active compounds read low",0.772
same,normalized growth,"locus YPL204W, strain HRR25, active compounds read low",0.773
same,normalized growth,"locus YPL209C, strain IPL1, active compounds read low",0.947
same,normalized growth,"locus YPL256C, strain CLN2, active compounds read low",0.631 (active)
same,normalized growth,"locus YPR025C, strain CCL1, active compounds read low",0.943
same,normalized growth,"locus YPR106W, strain ISR1, active compounds read low",0.944
same,normalized growth,"locus YPR111W, strain DBF20, active compounds read low",0.918
same,normalized growth,"strain NNK1, active compounds read low",0.927
same,normalized growth,"strain TSCII, active compounds read low",0.927
